Out of some 310,000 compounds screened, about 14,000 (4.5%) showed an effect of 50% or more. The effect is printed as a negative number. Shown is part of a subset that was picked to be rich in strong results.
The molecules below were run against human ether-à-go-go-related gene (hERG) potassium channel (human, UniProt Q12809) (assay: primary screen, population patch clamp on CHO cells stably expressing hERG; higher = less effect of the substance).
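Note: peak tail current of the secondary pulse compared with the same well before compound.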

Sequence of human ether-à-go-go-related gene (hERG) potassium channel (Q12809 whole entry, looked up): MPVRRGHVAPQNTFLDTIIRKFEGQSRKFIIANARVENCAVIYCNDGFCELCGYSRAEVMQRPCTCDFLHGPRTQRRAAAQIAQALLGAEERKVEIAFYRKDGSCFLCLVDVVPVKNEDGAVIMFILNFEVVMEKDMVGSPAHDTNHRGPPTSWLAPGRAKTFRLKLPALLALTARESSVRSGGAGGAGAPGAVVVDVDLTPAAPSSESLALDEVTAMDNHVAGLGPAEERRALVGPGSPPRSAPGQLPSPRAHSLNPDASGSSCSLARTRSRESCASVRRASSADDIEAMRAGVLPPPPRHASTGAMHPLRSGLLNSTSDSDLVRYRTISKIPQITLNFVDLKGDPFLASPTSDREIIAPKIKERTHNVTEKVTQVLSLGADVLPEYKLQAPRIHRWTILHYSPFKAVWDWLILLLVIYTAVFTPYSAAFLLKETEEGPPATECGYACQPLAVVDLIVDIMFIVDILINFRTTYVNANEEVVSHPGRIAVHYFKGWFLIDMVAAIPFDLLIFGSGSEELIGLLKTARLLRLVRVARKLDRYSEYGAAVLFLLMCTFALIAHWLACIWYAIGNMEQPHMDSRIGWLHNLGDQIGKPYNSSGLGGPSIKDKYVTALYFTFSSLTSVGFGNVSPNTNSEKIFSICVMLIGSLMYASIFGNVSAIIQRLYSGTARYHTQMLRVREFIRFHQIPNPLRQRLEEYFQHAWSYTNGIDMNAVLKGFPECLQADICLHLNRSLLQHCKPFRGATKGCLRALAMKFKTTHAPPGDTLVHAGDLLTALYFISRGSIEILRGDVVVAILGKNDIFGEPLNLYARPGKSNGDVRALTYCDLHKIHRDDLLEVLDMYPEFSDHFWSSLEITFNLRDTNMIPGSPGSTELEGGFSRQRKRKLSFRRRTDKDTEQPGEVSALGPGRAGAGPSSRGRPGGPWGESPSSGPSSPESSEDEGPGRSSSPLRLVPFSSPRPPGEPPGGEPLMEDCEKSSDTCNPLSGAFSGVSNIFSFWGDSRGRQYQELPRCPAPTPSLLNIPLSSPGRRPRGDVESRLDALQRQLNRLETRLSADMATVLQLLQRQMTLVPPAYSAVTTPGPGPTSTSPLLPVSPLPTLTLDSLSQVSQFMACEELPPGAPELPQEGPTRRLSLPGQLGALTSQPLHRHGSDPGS

| Structure (SMILES) | hERG current change (%, negative = inhibition) at 10uM |
| --- | --- |
| CC(Oc1ccc(F)cc1F)C(=O)NNC(=S)NCC1CCCO1 (centres unmarked) | 9.12% |
| COc1cc(C(=O)CSc2nncn2C)cc(OC)c1OC | 6.63% |
| O=[N+]([O-])c1ccc(-c2ccc(/C=N/c3c(-c4ccco4)nc4ccccn34)o2)cc1 | 8.33% |
| COCCNC(=O)CCc1c(C)nc2c(c(C)nn2-c2ccc(C)cc2)c1C | -17.6% |
| O=C1COc2ccc(S(=O)(=O)N3CCCCC3)cc2N1 | 20% |
| COc1ccc(-n2c(SCC(=O)Nc3nc(C)cs3)nnc2-c2ccoc2C)cc1 | -81% |
| O=C(CSc1nc2c(sc3ccccc32)c(=O)n1CCCN1CCCC1)NCc1ccccc1 | -80.8% |
| c1coc(-c2nc3ccccc3nc2-c2ccco2)c1 | -4.79% |
| CC(C)CN(C(=O)COC(=O)c1ccc([N+](=O)[O-])o1)C1CCS(=O)(=O)C1 (centres unmarked) | -31.8% |
| CCCOc1ccc(N2C(=O)CC(N(CCc3ccccc3)C(=O)c3ccccc3)C2=O)cc1 (centres unmarked) | 10.8% |
| COc1cc(C(=O)NCc2nnc(SCC(=O)N3CCOCC3)o2)cc(OC)c1OC | 17.2% |
| CC(Nc1cc(C)cc(C)c1)=[N+](C)CCNS(=O)(=O)c1ccc(Cl)cc1.[I-] | -48.5% |
| COc1ccc(OC)c(NC(=O)COC(=O)CN2C(=O)NC3(CCCC3)C2=O)c1 | 7.58% |
| Cc1cccc(C)c1OCCN1CCOCC1.O=C(O)C(=O)O | -0.56% |
| COc1ccc(/C=C2\CCc3ccccc3C2=O)cc1CN1CCOCC1 | -33.6% |
| COc1ccc(CSc2nc3ccccc3c(=O)n2CCCN2CCOCC2)cc1F | -53.4% |
| CN1CCN(c2ccc(NC(=O)c3cc([N+](=O)[O-])ccc3N3CCOCC3)cc2)CC1 | -2.4% |
| O=C(NCCC1=CCCCC1)c1cccc2c1C(=O)N(C1CCCCC1)C2 | 9.87% |
| Cc1c(C(=O)N2CCC(n3nccc3NC(=O)C3CC3)CC2)[nH]c2ccc(Cl)cc12 | -59.4% |
| O=S(=O)(NC1CCSc2ccccc21)c1ccc(Cl)nc1 (centres unmarked) | -18.1% |
| Cc1cc(Cl)ccc1C(=O)C1CCCN(C(=O)c2ccc3ncccc3c2)C1 (centres unmarked) | -29.5% |

| Structure (SMILES) | hERG current change (%, negative = inhibition) at 10uM |
| --- | --- |
| O=C(O)C(=O)O.O=[N+]([O-])c1ccccc1CN1CCN(Cc2c[nH]c3ccccc23)CC1 | -24.2% |
| COCCCNC(=O)c1ccccc1Sc1ccc(NC(C)=O)nc1 | 25.8% |
| CN1CCN(C(=O)/C(=C/c2ccc(F)cc2)c2ccsc2)CC1.Cl | -70.1% |
| Nc1c(Cl)cc(C(=O)c2c3ccccc3[n+]([O-])n2CCC[NH3+])cc1Cl.[Cl-] | -20.9% |
| CCC(=O)N1CCN(CCN=CC2=C(O)CC(c3cccs3)CC2=O)CC1 (centres unmarked) | -9.43% |
| COc1cccc(CNC(=O)C2=C(C)C(=O)OC23CCC(C)CC3)c1 (centres unmarked) | -5.65% |
| c1ccc(SCCN2CCc3ccccc3C2)cc1 | -19.3% |
| O=C(Cn1nc(Cl)nc1Cl)c1ccc([N+](=O)[O-])cc1 | 1.69% |
| COc1ccc(NC(=O)CN2CCN(C3c4ccccc4-c4ccccc43)CC2)c(OC)c1 | -10.5% |
| CCNC(=O)O/N=C(\C)c1sc(-c2ccccc2)nc1C | -11.2% |
| O=C1C=C(c2ccc3c(c2)OCO3)C[C@@H](c2ccc(Cl)cc2)C1 | 5.86% |
| Cc1ccccc1NC(=O)c1ccc(CN2CCC(Cc3ccccc3)CC2)cc1 | -52.2% |
| NC(=O)NC(=O)COC(=O)CNS(=O)(=O)c1ccc(F)c(F)c1F | 13.3% |
| COc1ccc(CC(=O)N/N=C/c2ccc(-c3cccc(C(=O)O)c3)o2)cc1OC | 3.33% |
| CCCCCC(=O)NNC(=O)c1c(O)c2ccccc2n(CC)c1=O | -13.5% |
| Cn1c(=O)cc(OCC(=O)N2CCN(C3CCCCC3)CC2)c2ccccc21 | -18.6% |
| Cc1ccc(S(=O)(=O)N2CCN(CC(=O)N/N=C/c3ccccc3OCC(=O)O)CC2)cc1 | 10.5% |
| O=C(CN1CCN(c2ccc(Cl)cc2)CC1)NCc1ccccc1 | -51.3% |
| COc1ccc(-c2ccc(NC(=O)c3ccco3)cc2)nn1 | 5.79% |
| O=C(c1ccco1)N1CCN(C(=O)c2cn(-c3ccccc3)nc2-c2ccccc2)CC1 | -86.5% |
| O=C(COc1ccc(-n2cnnn2)cc1)N1CCN(c2ccc(F)cc2)CC1 | -71.5% |

| Structure (SMILES) | hERG current change (%, negative = inhibition) at 10uM |
| --- | --- |
| COc1cc(C=O)ccc1OCC(=O)N1CCOCC1 | 2.65% |
| CCCCN(C(=O)c1ccc(S(=O)(=O)N2CCCC2)cc1)C1CCS(=O)(=O)C1 (centres unmarked) | -0.0452% |
| CCC(C)c1ccccc1N1CC(C(=O)Nc2ccc(S(=O)(=O)N3CCOCC3)cc2)CC1=O (centres unmarked) | -9.78% |
| O=C(NN(CC(O)COc1ccccc1)CC(O)COc1ccccc1)c1ccccc1 (centres unmarked) | -66.1% |
| Cc1nc2cc(-c3ccccc3)nn2c(C)c1CCC(=O)N1CCC2(CC1)OCCO2 | -47.2% |
| Cc1ccc(-c2nc(CSCC(=O)N3CCN(c4ccccn4)CC3)c(C)o2)cc1 | -25% |
| CCOC(=O)N1CCN(C(=O)/C=C/c2ccc([N+](=O)[O-])cc2)CC1 | -70.6% |
| COc1cc(OC)c(NC(=O)CN(C)S(=O)(=O)c2ccc(-c3ccc(=O)[nH]n3)s2)cc1Cl | -56.5% |
| CCSc1nnc(-c2cccc(S(=O)(=O)N(C)C)c2)n1-c1cc(OC)ccc1OC | -49.8% |
| Cc1ccc(C(=O)NCc2ccc3c(c2)OCO3)cc1S(=O)(=O)N1CCCCC1 | -26.4% |
| Cc1sc2ncnc(N3CCC(C(=O)Nc4ccccc4C(C)(C)C)CC3)c2c1C | -15.2% |
| CCc1c(C)sc(NC(=S)N2CCN(C(=O)C3CCCO3)CC2)c1C(=O)OC (centres unmarked) | -13% |
| O=c1nc2ccccc2c(NS(=O)(=O)c2ccccc2)n1-c1ccccc1 | 2.7% |
| CCn1cc(C(=O)NC2CCCCC2)c(=O)c2ccc(C)nc21 | 8.6% |
| COc1ccccc1NC(=S)N(Cc1ccco1)Cc1cc2ccc(C)c(C)c2[nH]c1=O | -8.05% |
| CN1CCN(/N=C/c2nc(-c3ccccc3)n3ccccc23)CC1 | -19.9% |
| CCOC(=O)C1CN(S(=O)(=O)c2ccccc2)c2cc(S(=O)(=O)CC)ccc2O1 (centres unmarked) | -23.3% |
| CCCCN(CC)Cc1c(C)[nH]c2c(ccc3ccccc32)c1=O | -74.3% |
| COc1cc2c(C)nc(C)c(C#N)c2cc1OC.Cl | -5.92% |
| O=C(c1ccncc1)c1ccc(N2CCN(C3CC(=O)N(Cc4cccs4)C3=O)CC2)cc1 (centres unmarked) | -79.3% |
| CCOC(=O)Nc1ccc2c(c1)N(C(=O)C(C)N1CCCC1)c1ccccc1CC2.Cl (centres unmarked) | -60.2% |

| Structure (SMILES) | hERG current change (%, negative = inhibition) at 10uM |
| --- | --- |
| CN1CCC(=O)N([C@H](CSc2ccc(Br)cc2)Cc2ccccc2)CC1 | -64.8% |
| C=CCc1cccc(/C=N/NC(=O)c2ccccc2OC)c1O | 14.1% |
| CC12CN(C(=O)c3ccccc3Br)CC(C)(CN(C(=O)c3ccccc3Br)C1)C2=O | -4.96% |
| O=c1cc(CN2CCN(S(=O)(=O)c3ccc4c(c3)OCCO4)CC2)c2ccc(O)cc2o1 | -4.32% |
| COc1ccc(C(=O)NC2CC2)cc1OC1CCN(Cc2ccc(F)cc2Cl)CC1 | -70.9% |
| CC(NC(=O)/C=C/c1ccco1)c1nc2ccccc2n1Cc1c(Cl)cccc1Cl (centres unmarked) | -11% |
| CC(=O)Nc1ccc(S(=O)(=O)Nc2nc3ccccc3nc2Nc2cccc(S(N)(=O)=O)c2)cc1 | 10.3% |
| CCc1ccc(OCC(=O)N2CCN(c3ccccc3F)CC2)cc1 | 20.2% |
| COC(=O)[C@@H]1[C@H]2C[C@H]3c4[nH]c5ccccc5c4CCN3C[C@@H]2CC[C@@H]1O.Cl | -22% |
| COc1ccc(NC(=O)CSc2nnc(-c3ccccc3C)n2N)cc1 | 31.2% |
| CN(C(=O)Cn1c(=O)oc2ccccc21)C1CCCCC1 | -1.73% |
| CCOC(=O)C1CCN(CC(O)COc2ccc(C(C)=O)cc2)CC1.Cl (centres unmarked) | -47.7% |
| CN(c1ccc(C(=O)N2CCN(Cc3ccccc3)CC2)cc1)S(=O)(=O)c1ccc(Cl)cc1 | -24.9% |
| CCN(CC)S(=O)(=O)c1cc(OC)c(C)cc1C | -5.58% |
| CCCCn1c(C)cc(/C=C(\C#N)C(=O)O)c1C | -80% |
| O=C1CCC(C(=O)N2CCCCCC2)CN1CCc1ccc(Cl)cc1 (centres unmarked) | -28.9% |
| Cc1cccc(NC(=S)NCCc2c[nH]c3ccccc23)c1 | -4.25% |
| CCOC(=O)Cc1nnc(NC(=O)CSc2ccccc2)s1 | 7.53% |
| CC(=O)Nc1ccc2c(c1)OCCOCCOc1cc(NC(C)=O)ccc1OCCO2 | -4.52% |
| Cc1cc(C)nc(N2CCN(c3nnnn3-c3ccccc3)CC2)n1 | 9.05% |

Reference: PMC4336329 (PLoS ONE, 2015)
